Among the data in publication PMC7862700, “An all-to-all approach to the identification of sequence-specific readers for epigenetic DNA modifications on cytosine” are binding signal values, retold here.

What all share (experiment): DAPPL (digital affinity profiling via proximity ligation, sequencing); 10 mM Tris-HCl pH 7.5, 50 mM NaCl, 1 mM DTT, 4% glycerol, room temperature, 30 min; GST-TFs on glutathione beads, 16-mer random dsDNA library, 0.1% formaldehyde crosslink after washing; high values mean tight binding
Assay [1] concerns the target T1, FEV (Homo sapiens, UniProt Q99581 1-238).
T1 sequence: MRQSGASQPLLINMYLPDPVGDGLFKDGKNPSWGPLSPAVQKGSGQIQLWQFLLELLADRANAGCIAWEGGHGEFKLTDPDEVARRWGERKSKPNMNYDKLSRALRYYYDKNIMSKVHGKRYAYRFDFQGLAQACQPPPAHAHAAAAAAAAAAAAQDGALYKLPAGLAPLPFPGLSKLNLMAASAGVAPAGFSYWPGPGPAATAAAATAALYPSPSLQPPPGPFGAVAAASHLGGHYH
As to conditions: protein: recombinant; tags: N-terminal GST; dsDNA, one strand shown. In outline:
(§1)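 Beads coated with glutathione captured GST-fused human transcription factors that had been expressed in yeast, and the factors were then given DNA barcodes and pooled with a tag-only sample. The pools were incubated with 200 nmole of a random double-stranded 16-mer DNA library in Tris/NaCl/DTT/glycerol buffer for 30 min at room temperature, washed, crosslinked with 0.1% formaldehyde and proximity-ligated with BsaI/T4 ligase at 37 °C for 1 h. PCR amplification and Illumina NextSeq500 sequencing came last. Binding signal is each hexamer's read frequency for a factor divided by its frequency for the tag-only sample.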

The target in assay [2] is ETV5 (Homo sapiens, UniProt P41161 1-510). Particulars: protein: recombinant; tags: N-terminal GST; dsDNA, one strand shown. In a few lines:
as §1

In assay [3] the target is HSF1 (Homo sapiens, UniProt Q00613 1-529). As to conditions: protein: recombinant; tags: N-terminal GST; chain copies: 3; dsDNA, one strand shown. In outline: as §1
Chain of HSF1 (Q00613 whole entry): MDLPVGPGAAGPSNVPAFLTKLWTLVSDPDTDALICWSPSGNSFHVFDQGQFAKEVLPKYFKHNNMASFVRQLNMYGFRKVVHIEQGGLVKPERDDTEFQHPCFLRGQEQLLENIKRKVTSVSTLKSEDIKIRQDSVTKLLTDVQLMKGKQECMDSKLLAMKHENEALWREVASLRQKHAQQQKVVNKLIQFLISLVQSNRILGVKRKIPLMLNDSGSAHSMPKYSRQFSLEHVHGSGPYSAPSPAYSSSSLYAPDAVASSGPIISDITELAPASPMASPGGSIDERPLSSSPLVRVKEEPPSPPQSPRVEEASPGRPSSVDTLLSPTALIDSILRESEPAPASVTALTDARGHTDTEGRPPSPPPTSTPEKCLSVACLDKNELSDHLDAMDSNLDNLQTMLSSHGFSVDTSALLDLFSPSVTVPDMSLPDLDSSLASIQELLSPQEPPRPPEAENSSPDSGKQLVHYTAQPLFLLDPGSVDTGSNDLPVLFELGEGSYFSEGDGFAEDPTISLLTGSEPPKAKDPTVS
Assay [4] deals with T2, SPIC (Homo sapiens, UniProt Q8N5J4 1-248).
T2 sequence: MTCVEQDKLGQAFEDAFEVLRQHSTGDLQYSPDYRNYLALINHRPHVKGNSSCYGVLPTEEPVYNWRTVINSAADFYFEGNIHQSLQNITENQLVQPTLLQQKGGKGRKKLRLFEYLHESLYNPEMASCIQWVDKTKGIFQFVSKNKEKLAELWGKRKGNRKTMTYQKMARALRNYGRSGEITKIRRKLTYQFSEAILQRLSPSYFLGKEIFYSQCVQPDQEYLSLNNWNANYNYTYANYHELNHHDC
As to conditions: protein: recombinant; tags: N-terminal GST; dsDNA, one strand shown. In outline:
as §1

The target in assay [5] is ELF4 (Homo sapiens, UniProt Q99607 1-663). As to conditions: protein: recombinant; tags: N-terminal GST; dsDNA, one strand shown. In a few lines:
as §1

For assay [6], the target named is T3, ELK4 (Homo sapiens, UniProt P28324-2 1-405).
T3 sequence: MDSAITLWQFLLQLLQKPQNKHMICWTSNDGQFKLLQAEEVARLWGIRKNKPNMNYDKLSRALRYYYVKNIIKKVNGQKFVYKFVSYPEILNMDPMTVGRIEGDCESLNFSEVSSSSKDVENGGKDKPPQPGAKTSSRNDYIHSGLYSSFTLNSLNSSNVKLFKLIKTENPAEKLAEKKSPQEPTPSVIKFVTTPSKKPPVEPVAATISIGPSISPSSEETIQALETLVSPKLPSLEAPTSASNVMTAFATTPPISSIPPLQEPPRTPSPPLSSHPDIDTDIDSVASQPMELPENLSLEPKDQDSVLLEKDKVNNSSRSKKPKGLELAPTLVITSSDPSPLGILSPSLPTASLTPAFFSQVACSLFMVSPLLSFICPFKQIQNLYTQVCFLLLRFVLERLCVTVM
Particulars: protein: recombinant; tags: N-terminal GST; dsDNA, one strand shown. In outline:
as §1

Assay [7] has as its target T4, ETV2 (Homo sapiens, UniProt O00321 1-342).
T4 sequence: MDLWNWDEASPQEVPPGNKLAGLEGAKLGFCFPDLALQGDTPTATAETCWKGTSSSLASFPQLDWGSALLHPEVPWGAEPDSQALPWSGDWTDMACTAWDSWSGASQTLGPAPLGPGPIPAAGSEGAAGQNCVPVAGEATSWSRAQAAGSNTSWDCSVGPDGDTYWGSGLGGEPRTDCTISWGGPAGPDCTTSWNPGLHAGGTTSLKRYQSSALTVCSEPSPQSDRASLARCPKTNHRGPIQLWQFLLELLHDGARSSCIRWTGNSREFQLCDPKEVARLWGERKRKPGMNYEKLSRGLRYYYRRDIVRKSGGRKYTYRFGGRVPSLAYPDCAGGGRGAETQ
Particulars: protein: recombinant; tags: N-terminal GST; dsDNA, one strand shown. In outline: as §1

The target of assay [8] is T5, ELF3 (Homo sapiens, UniProt P78545 1-371).
T5 sequence: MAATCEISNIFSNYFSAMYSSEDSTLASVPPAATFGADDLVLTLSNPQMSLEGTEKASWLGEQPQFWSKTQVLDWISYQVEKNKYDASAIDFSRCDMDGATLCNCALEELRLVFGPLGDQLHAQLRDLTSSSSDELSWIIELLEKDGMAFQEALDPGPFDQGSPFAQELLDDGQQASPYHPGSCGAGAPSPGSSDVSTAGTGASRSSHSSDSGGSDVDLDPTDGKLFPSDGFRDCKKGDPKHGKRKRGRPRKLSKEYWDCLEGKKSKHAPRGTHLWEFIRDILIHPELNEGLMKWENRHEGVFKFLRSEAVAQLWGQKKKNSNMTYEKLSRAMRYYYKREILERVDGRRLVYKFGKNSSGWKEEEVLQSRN
Particulars: protein: recombinant; tags: N-terminal GST; dsDNA, one strand shown. In outline: as §1

The target in assay [9] is CRX (Homo sapiens, UniProt O43186 1-299). Particulars: protein: recombinant; tags: N-terminal GST; dsDNA, one strand shown. In outline:
as §1

Assay [10] deals with ETV1 (Homo sapiens, UniProt P50549 1-477). As to conditions: protein: recombinant; tags: N-terminal GST; dsDNA, one strand shown. In a few lines:
as §1

Chain of ETV5 (P41161 whole entry): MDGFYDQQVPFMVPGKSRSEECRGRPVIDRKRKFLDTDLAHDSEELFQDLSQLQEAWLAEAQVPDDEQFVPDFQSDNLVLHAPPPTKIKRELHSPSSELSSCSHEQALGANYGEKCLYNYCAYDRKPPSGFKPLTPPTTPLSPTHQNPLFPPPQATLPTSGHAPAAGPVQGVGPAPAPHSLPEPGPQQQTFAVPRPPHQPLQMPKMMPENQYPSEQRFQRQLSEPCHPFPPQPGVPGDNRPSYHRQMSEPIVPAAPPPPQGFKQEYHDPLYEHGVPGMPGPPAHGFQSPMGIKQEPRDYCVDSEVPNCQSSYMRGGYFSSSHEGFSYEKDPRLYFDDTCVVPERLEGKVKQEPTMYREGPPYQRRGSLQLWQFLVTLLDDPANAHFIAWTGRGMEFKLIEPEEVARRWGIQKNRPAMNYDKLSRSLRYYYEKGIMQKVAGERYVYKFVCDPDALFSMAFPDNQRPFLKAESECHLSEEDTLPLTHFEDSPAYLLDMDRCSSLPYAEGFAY
Chain of ELF4 (Q99607 whole entry): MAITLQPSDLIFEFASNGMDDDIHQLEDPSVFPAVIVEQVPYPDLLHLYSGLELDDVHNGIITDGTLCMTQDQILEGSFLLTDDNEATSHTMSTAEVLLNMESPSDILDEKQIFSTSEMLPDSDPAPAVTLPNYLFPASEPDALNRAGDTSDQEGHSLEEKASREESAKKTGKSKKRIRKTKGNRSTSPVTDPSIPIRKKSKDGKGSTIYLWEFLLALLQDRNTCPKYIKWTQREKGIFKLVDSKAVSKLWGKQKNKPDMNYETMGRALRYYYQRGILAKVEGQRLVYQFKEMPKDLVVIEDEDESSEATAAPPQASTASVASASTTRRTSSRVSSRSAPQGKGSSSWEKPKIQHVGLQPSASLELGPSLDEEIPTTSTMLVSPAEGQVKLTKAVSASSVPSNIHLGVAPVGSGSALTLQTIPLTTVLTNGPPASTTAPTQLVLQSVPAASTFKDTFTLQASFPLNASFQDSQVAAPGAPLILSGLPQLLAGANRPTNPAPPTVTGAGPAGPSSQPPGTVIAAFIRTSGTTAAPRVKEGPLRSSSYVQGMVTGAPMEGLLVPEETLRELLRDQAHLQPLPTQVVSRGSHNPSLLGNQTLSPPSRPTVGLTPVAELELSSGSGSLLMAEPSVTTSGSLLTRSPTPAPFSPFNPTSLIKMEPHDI
Chain of CRX (O43186 whole entry): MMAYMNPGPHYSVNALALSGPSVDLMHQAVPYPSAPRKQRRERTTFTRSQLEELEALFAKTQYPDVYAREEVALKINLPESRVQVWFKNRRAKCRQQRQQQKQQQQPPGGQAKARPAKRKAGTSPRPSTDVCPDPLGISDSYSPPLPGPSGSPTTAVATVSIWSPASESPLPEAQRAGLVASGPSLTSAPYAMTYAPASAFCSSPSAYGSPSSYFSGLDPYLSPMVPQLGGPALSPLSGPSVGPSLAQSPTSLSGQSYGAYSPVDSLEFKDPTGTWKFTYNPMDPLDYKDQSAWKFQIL
Chain of ETV1 (P50549 whole entry): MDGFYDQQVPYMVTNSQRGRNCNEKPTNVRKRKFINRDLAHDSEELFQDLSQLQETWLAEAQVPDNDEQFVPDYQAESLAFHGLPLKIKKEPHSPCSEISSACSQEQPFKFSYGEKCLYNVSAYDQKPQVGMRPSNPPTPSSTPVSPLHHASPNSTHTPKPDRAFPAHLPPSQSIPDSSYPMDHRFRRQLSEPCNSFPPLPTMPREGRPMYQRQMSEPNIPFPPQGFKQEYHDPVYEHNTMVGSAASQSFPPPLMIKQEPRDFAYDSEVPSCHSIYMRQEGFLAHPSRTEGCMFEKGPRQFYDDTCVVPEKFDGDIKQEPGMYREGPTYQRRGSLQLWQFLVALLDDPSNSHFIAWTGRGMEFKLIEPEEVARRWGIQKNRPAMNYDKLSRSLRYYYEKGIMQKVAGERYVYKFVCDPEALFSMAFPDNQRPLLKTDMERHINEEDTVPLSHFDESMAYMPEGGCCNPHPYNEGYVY

On to ATACAT, for which the binding signal was 1.29 fold enrichment (6-mer frequency, TF over GST control) in assay [1]; 1.23 fold enrichment (6-mer frequency, TF over GST control) in [2]; 1.01 fold enrichment (6-mer frequency, TF over GST control) in assay [3]; 1.15 fold enrichment (6-mer frequency, TF over GST control) in assay [4]; 1.33 fold enrichment (6-mer frequency, TF over GST control) in [5]; 1.31 fold enrichment (6-mer frequency, TF over GST control) in [6]. For the same sequence, the binding signal in assay [7] was 1.33 fold enrichment (6-mer frequency, TF over GST control); in assay [8] it was 1.15 fold enrichment (6-mer frequency, TF over GST control); in assay [9], 1.06 fold enrichment (6-mer frequency, TF over GST control); in assay [10], 1.33 fold enrichment (6-mer frequency, TF over GST control).
On to TACCAT, for which the binding signal was 1.14 fold enrichment (6-mer frequency, TF over GST control) in assay [1]; 1.13 fold enrichment (6-mer frequency, TF over GST control) in [2]; 1.14 fold enrichment (6-mer frequency, TF over GST control) in assay [3]; 1.11 fold enrichment (6-mer frequency, TF over GST control) in assay [4]; 1.22 fold enrichment (6-mer frequency, TF over GST control) in assay [5]; 1.27 fold enrichment (6-mer frequency, TF over GST control) in assay [6]. Moreover, the binding signal in assay [7] is 1.15 fold enrichment (6-mer frequency, TF over GST control); in [8], 1.16 fold enrichment (6-mer frequency, TF over GST control); in assay [9], 1.23 fold enrichment (6-mer frequency, TF over GST control); in assay [10] it was 1.2 fold enrichment (6-mer frequency, TF over GST control).
Consider TCTTCT, for which the binding signal in assay [1] is 1.16 fold enrichment (6-mer frequency, TF over GST control); in [2], 1.14 fold enrichment (6-mer frequency, TF over GST control); in [3], 2.17 fold enrichment (6-mer frequency, TF over GST control); in assay [4] it was 1.31 fold enrichment (6-mer frequency, TF over GST control); in [5], 1.16 fold enrichment (6-mer frequency, TF over GST control); in assay [6], 1.26 fold enrichment (6-mer frequency, TF over GST control). The binding signal in assay [7] is 1.22 fold enrichment (6-mer frequency, TF over GST control); in assay [8], 1.31 fold enrichment (6-mer frequency, TF over GST control); in assay [9], 1.59 fold enrichment (6-mer frequency, TF over GST control); in assay [10], 1.25 fold enrichment (6-mer frequency, TF over GST control).
Regarding TTTTAA, the binding signal in assay [1] was 1.26 fold enrichment (6-mer frequency, TF over GST control); in assay [2], 1.24 fold enrichment (6-mer frequency, TF over GST control); in assay [3] it was 1.59 fold enrichment (6-mer frequency, TF over GST control); in assay [4] it was 1.15 fold enrichment (6-mer frequency, TF over GST control); in assay [5], 1.28 fold enrichment (6-mer frequency, TF over GST control); in assay [6], 1.22 fold enrichment (6-mer frequency, TF over GST control). Further, the binding signal in assay [7] was 1.27 fold enrichment (6-mer frequency, TF over GST control); in [8] it was 1.32 fold enrichment (6-mer frequency, TF over GST control); in assay [9], 2.18 fold enrichment (6-mer frequency, TF over GST control); in assay [10], 1.26 fold enrichment (6-mer frequency, TF over GST control).
Take CCTTGC: the binding signal was 1.27 fold enrichment (6-mer frequency, TF over GST control) in [1]; 1.17 fold enrichment (6-mer frequency, TF over GST control) in assay [2]; 1.04 fold enrichment (6-mer frequency, TF over GST control) in [3]; 1.45 fold enrichment (6-mer frequency, TF over GST control) in [4]; 1.27 fold enrichment (6-mer frequency, TF over GST control) in assay [5]; 1.2 fold enrichment (6-mer frequency, TF over GST control) in assay [6]. In addition, the binding signal in assay [7] was 1.44 fold enrichment (6-mer frequency, TF over GST control); in assay [8], 1.49 fold enrichment (6-mer frequency, TF over GST control); in assay [9], 1.02 fold enrichment (6-mer frequency, TF over GST control); in assay [10], 1.33 fold enrichment (6-mer frequency, TF over GST control).
In the case of ATATAG, the binding signal is 1.1 fold enrichment (6-mer frequency, TF over GST control) in assay [1]; 1.24 fold enrichment (6-mer frequency, TF over GST control) in [2]; 1.19 fold enrichment (6-mer frequency, TF over GST control) in assay [3]; 1.2 fold enrichment (6-mer frequency, TF over GST control) in assay [4]; 1.09 fold enrichment (6-mer frequency, TF over GST control) in [5]; 1.19 fold enrichment (6-mer frequency, TF over GST control) in [6]. The binding signal in assay [7] was 1.07 fold enrichment (6-mer frequency, TF over GST control); in assay [8], 1.28 fold enrichment (6-mer frequency, TF over GST control); in [9], 1.26 fold enrichment (6-mer frequency, TF over GST control); in assay [10], 1.17 fold enrichment (6-mer frequency, TF over GST control).
For TGGCTA, the binding signal is 1.22 fold enrichment (6-mer frequency, TF over GST control) in assay [1]; 1.2 fold enrichment (6-mer frequency, TF over GST control) in assay [2]; 1.25 fold enrichment (6-mer frequency, TF over GST control) in [3]; 1.25 fold enrichment (6-mer frequency, TF over GST control) in assay [4]; 1.19 fold enrichment (6-mer frequency, TF over GST control) in assay [5]; 1.47 fold enrichment (6-mer frequency, TF over GST control) in assay [6]. Also, the binding signal in assay [7] is 1.23 fold enrichment (6-mer frequency, TF over GST control); in assay [8] it was 1.27 fold enrichment (6-mer frequency, TF over GST control); in assay [9], 1.35 fold enrichment (6-mer frequency, TF over GST control); in [10], 1.16 fold enrichment (6-mer frequency, TF over GST control).
With GATTTT, the binding signal was 1.09 fold enrichment (6-mer frequency, TF over GST control) in assay [1]; 1.1 fold enrichment (6-mer frequency, TF over GST control) in [2]; 1.45 fold enrichment (6-mer frequency, TF over GST control) in assay [3]; 1.14 fold enrichment (6-mer frequency, TF over GST control) in assay [4]; 1.15 fold enrichment (6-mer frequency, TF over GST control) in [5]; 1.24 fold enrichment (6-mer frequency, TF over GST control) in assay [6]. Moreover, the binding signal is 1.12 fold enrichment (6-mer frequency, TF over GST control) in assay [7]; 1.14 fold enrichment (6-mer frequency, TF over GST control) in [8]; 1.72 fold enrichment (6-mer frequency, TF over GST control) in assay [9]; 1.17 fold enrichment (6-mer frequency, TF over GST control) in assay [10].
